A number with no mark means an inactive call. Results filed as inconclusive are left out. Active and inactive are the calls of the source. Calls come from the whole dose curve; as a rule, active = well fitted curve in the direction sought with a large enough effect in the repeat runs; inconclusive = weak or mixed curves; inactive = no such curve, though single readings can be large; an effect the other way counts as inactive or inconclusive.
Assay: Caspase-3/7 induction in CHO-K1 cells by small molecules, qHTS assay (AID 1346980); note: nearly all actives have a fitted effect of over 15% in size
Details: CHO-K1 caspase-3/7 induction, Caspase-Glo luminescence, 17 h; series mostly up to 92.4 µM
Outline: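 Luminescent Caspase-Glo 3/7 read (30min, room temperature) quantified apoptosis induction. Cells were wild-type CHO-K1, treated with compound for 17hr at 37 C and 5% CO2.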
% is set by controls: 0 for no effect and ±100 for the full control effect.

SMILES | outcome | caspase-3/7 activation
C[C@@H](O)C(=O)O | inactive | –
CC1c2ccccc2CN1NC(=O)c1ccc(Cl)c(S(N)(=O)=O)c1 (stereo unspecified) | inactive | –
O=C1CCC(=O)N1Cl | inactive | –
C/C(CC(C)C)=N\O | inactive | –
CCC(C)C(=O)OCCc1ccccc1 (stereo unspecified) | inactive | –
CC(=O)CCC1=C(C)CCCC1(C)C | inactive | –
CCOc1ccccc1OCC1CNCCO1 (stereo unspecified) | inactive | –
COC(=O)c1cccc(Cl)c1 | inactive | –
Cc1ccc2c(c1)C(=O)c1ccccc1C2=O | inactive | –
C=C(C)c1cccc(C(C)(C)N=C=O)c1 | inactive | –
Cc1cc(C)c(C(=O)O)c(C)c1 | inactive | –
CCCSSCCC | inactive | –
CC1(C)Cc2cccc(N)c2O1 | inactive | –
C=CCN1C[C@H](C(=O)N(CCCN(C)C)C(=O)NCC)C[C@@H]2c3cccc4[nH]cc(c34)C[C@H]21 | inactive | –
O=C[O][Al]([O]C=O)[O]C=O | inactive | –
CC1CC(=O)CC(C)(C)C1 (stereo unspecified) | inactive | –
CC(C)Nc1ccccc1 | inactive | –
CCCCCCCCCCCCCCC(=O)NC(CO)CCCCCCCCCCCCCC (stereo unspecified) | inactive | –
CN(C)CCCCl | inactive | –

SMILES | outcome | caspase-3/7 activation
C[C@H]1[C@@H](c2ccccc2)NC(=O)N1C | inactive | –
CC(=O)OC1CCCCC1C(C)(C)C (stereo unspecified) | inactive | –
O=C(O)[C@H](O)c1ccccc1 | inactive | –
COC(=O)CCCCC(=O)O | inactive | –
C=CCSSCCC | inactive | –
CO/N=C(/C(=O)N[C@@H]1C(=O)N2C(C(=O)[O-])=C(C[n+]3ccn4ncccc43)CS[C@H]12)c1nsc(N)n1 | inactive | –
CC12CCC(C1)C(C)(C)C2O (stereo unspecified) | inactive | –
C/C=C(\C)C(C)=O | inactive | –
CN(C)CCN(C)CCO | inactive | –
C[C@]12CCC(=O)C=C1CC[C@H]1[C@@H]3CC[C@](O)(C(=O)CO)[C@@]3(C)C[C@H](O)[C@@]12F | inactive | –
CC1OCCC1=O (stereo unspecified) | inactive | –
CCCC(=O)OC/C=C(\C)CCC=C(C)C | inactive | –
C=CCCCCCCCCC(=O)OCCCC | inactive | –
CN1C[C@@H]2C[C@H]1CN2c1cc2c(cc1F)c(=O)c(C(=O)O)cn2C1CC1 | – | -1.08% [at 19 µM]
CCC/C=C(\C=O)CC | inactive | –
CC1(C)CC(OC(=O)CCCCCCCCC(=O)OC2CC(C)(C)NC(C)(C)C2)CC(C)(C)N1 | – | -0.118% [at 19 µM]
O=C1OCCO1 | inactive | –
CC1CCc2c(N3CCC(O)CC3)c(F)cc3c(=O)c(C(=O)O)cn1c23 (stereo unspecified) | inactive | –

Assay: Caspase-3/7 induction in HepG2 cells by small molecules, qHTS cell viability counter screen (AID 1346981); note: nearly all actives have a fitted effect of over 30% in size
Details: CellTiter-Fluor fluorescence, 17 h; series mostly up to 92.4 µM
Outline: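 Treatment of HepG2 cells with DMSO-delivered compounds ran 16 hr at 37 C following a 5-hr pre-incubation of 2,000 cells/well. CellTiter-Fluor fluorescence, read after 1 hr, served as the viability measure in a qHTS format.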

SMILES | outcome | activity change, negative = cytotoxicity
C[C@@H](O)C(=O)O | inactive | –
CC1c2ccccc2CN1NC(=O)c1ccc(Cl)c(S(N)(=O)=O)c1 (stereo unspecified) | inactive | –
O=C1CCC(=O)N1Cl | inactive | –
C/C(CC(C)C)=N\O | inactive | –
CCC(C)C(=O)OCCc1ccccc1 (stereo unspecified) | inactive | –
CCOc1ccccc1OCC1CNCCO1 (stereo unspecified) | inactive | –
COC(=O)c1cccc(Cl)c1 | inactive | –
Cc1ccc2c(c1)C(=O)c1ccccc1C2=O | inactive | –
C=C(C)c1cccc(C(C)(C)N=C=O)c1 | inactive | –
Cc1cc(C)c(C(=O)O)c(C)c1 | inactive | –
CCCSSCCC | inactive | –
CC1(C)Cc2cccc(N)c2O1 | inactive | –
O=C[O][Al]([O]C=O)[O]C=O | inactive | –
CC1CC(=O)CC(C)(C)C1 (stereo unspecified) | inactive | –
CC(C)Nc1ccccc1 | inactive | –
CCCCCCCCCCCCCCC(=O)NC(CO)CCCCCCCCCCCCCC (stereo unspecified) | inactive | –
CN(C)CCCCl | inactive | –

SMILES | outcome | activity change, negative = cytotoxicity
C[C@H]1[C@@H](c2ccccc2)NC(=O)N1C | inactive | –
CC(=O)OC1CCCCC1C(C)(C)C (stereo unspecified) | inactive | –
O=C(O)[C@H](O)c1ccccc1 | inactive | –
COC(=O)CCCCC(=O)O | inactive | –
C=CCSSCCC | inactive | –
CO/N=C(/C(=O)N[C@@H]1C(=O)N2C(C(=O)[O-])=C(C[n+]3ccn4ncccc43)CS[C@H]12)c1nsc(N)n1 | inactive | –
CC12CCC(C1)C(C)(C)C2O (stereo unspecified) | inactive | –
C/C=C(\C)C(C)=O | inactive | –
CN(C)CCN(C)CCO | inactive | –
C[C@]12CCC(=O)C=C1CC[C@H]1[C@@H]3CC[C@](O)(C(=O)CO)[C@@]3(C)C[C@H](O)[C@@]12F | inactive | –
CC1OCCC1=O (stereo unspecified) | inactive | –
CCCC(=O)OC/C=C(\C)CCC=C(C)C | inactive | –
CN1C[C@@H]2C[C@H]1CN2c1cc2c(cc1F)c(=O)c(C(=O)O)cn2C1CC1 | – | -1.05% [at 19 µM]
CCC/C=C(\C=O)CC | inactive | –
CC1(C)CC(OC(=O)CCCCCCCCC(=O)OC2CC(C)(C)NC(C)(C)C2)CC(C)(C)N1 | – | -0.861% [at 19 µM]
O=C1OCCO1 | inactive | –
CC1CCc2c(N3CCC(O)CC3)c(F)cc3c(=O)c(C(=O)O)cn1c23 (stereo unspecified) | inactive | –

From PubChem BioAssay (Tox21)
